From the supplement of paper PMC10849652
The full data set covers some 7,900 targets. This sample favours those with a hit. About 0.6% of all pairs of compound and target were hits.

Legend:
Experiment in all cases: log2 fold change, soluble protein after heating vs DMSO (PISA); higher = thermal stabilisation; K562 cells, 10 uM, 30 min; active = over 0.2 and 3.5 SD of the protein, either way, in both replicates (recomputed)
[1] = compound: C1=CC=C(C=C1)[C@H](COC2=CC3=C(C=C2)NC(=O)N3)NC(=O)C4=CC=CN(C4=O)CC5=CC(=C(C=C5)F)F
In short: (§1)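 Aliquots of K562 cells (2×10^6 cells/mL) treated with 10 μM compound for 30 min were heated for 3 min over 48°C-58°C. After pooling and extraction in PBS with 0.5% NP-40 at 4°C, soluble protein from a 21,000xg, 90 min spin was quantified by TMTpro 16plex LC-MS/MS with channel sums equalised. Thermal stability is expressed against control samples, from duplicates, as a log2 fold change.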

[2] = compound: CC1=C(SC2=C1C(=N[C@H](C3=NN=C(N32)C)CC(=O)N)C4=CC=C(C=C4)Cl)C
In short: as §1

[3] = compound: CC1=C2C(=CC=C1)N=C(N(C2=O)C3=CC=CC=C3C)CN4C=NC5=C(N=CN=C54)N
In short: as §1

[4] = compound: Cc1sc2c(c1C)C(c1ccc(Cl)cc1)=N[C@@H](CC(=O)OC(C)(C)C)c1nnc(C)n1-2
In short: as §1

[5] = compound: c1ccc([C@@H]2C[C@H]2NC2CCNCC2)cc1
In short: as §1

Measured: log2 fold change

DIP2A (UniProt Q14689)
inactive: [1] -0.03 | [2] 0.042 | [3] -0.149 | [4] 0.019 | [5] -0.078

DCTPP1 (UniProt Q9H773)
inactive: [1] 0.022 | [2] 0.029 | [3] -0.015 | [4] -0.043 | [5] 0.009

EEF1D isoform 2 (UniProt P29692)
inactive: [1] -0.031 | [2] 0.003 | [3] 0.073 | [4] 0.012 | [5] -0.011

FAM160A2 isoform 2 (UniProt Q8N612)
inactive: [1] -0.027 | [2] -0.054 | [3] 0.343 | [4] 0.148 | [5] -0.344

FAM117A (UniProt Q9C073)
Chain of UniProt Q9C073 (Q9C073 whole entry, looked up): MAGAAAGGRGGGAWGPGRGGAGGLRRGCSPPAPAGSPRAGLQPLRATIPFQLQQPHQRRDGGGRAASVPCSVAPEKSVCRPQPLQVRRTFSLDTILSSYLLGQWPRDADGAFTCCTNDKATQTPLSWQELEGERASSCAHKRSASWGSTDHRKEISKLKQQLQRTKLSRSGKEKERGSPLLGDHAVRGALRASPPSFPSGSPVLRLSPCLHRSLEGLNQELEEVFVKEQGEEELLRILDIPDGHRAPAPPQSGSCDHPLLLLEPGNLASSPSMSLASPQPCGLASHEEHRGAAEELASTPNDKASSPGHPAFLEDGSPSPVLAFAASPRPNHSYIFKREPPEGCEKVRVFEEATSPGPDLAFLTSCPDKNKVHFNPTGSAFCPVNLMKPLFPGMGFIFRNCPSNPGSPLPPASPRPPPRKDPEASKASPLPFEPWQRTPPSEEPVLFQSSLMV
inactive: [1] -0.004 | [2] 0.057 | [3] 0.027 | [4] 0.01 | [5] 0.012

FAAP100 (UniProt Q0VG06)
Chain of UniProt Q0VG06 (Q0VG06 whole entry, looked up): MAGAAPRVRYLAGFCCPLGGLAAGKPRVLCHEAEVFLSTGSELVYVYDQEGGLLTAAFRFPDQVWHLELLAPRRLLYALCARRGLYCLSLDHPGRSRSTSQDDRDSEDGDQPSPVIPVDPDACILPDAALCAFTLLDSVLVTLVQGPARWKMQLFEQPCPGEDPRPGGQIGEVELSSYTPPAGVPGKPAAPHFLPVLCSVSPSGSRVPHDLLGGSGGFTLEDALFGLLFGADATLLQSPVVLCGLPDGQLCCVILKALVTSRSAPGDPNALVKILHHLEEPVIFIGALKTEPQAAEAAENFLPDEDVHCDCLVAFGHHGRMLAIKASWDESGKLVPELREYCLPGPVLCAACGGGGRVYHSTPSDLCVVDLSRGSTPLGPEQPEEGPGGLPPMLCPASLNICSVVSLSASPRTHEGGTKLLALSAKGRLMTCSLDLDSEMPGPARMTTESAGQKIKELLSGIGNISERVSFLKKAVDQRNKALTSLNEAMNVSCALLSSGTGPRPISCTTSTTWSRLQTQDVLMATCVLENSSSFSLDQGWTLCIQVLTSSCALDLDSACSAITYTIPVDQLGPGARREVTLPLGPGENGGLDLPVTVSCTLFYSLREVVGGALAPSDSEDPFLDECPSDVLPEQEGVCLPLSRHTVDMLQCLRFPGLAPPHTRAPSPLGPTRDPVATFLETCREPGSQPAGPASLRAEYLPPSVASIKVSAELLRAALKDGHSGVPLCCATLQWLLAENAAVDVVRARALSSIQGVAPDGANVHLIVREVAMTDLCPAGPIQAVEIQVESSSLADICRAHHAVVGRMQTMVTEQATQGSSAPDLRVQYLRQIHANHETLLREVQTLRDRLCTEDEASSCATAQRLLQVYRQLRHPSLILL
inactive: [1] -0.243 | [2] 0.078 | [3] 0.017 | [4] -0.073 | [5] 0.067

EED, A0A5F9ZI63
inactive: [1] 0.002 | [2] 0.011 | [3] 0.03 | [4] -0.029 | [5] -0.006

EIF2S3 (UniProt P41091)
inactive: [1] 0.008 | [2] -0.023 | [3] -0.017 | [4] 0.054 | [5] -0.002

EHBP1L1 (UniProt Q8N3D4)
Chain of UniProt Q8N3D4 (Q8N3D4 whole entry, looked up): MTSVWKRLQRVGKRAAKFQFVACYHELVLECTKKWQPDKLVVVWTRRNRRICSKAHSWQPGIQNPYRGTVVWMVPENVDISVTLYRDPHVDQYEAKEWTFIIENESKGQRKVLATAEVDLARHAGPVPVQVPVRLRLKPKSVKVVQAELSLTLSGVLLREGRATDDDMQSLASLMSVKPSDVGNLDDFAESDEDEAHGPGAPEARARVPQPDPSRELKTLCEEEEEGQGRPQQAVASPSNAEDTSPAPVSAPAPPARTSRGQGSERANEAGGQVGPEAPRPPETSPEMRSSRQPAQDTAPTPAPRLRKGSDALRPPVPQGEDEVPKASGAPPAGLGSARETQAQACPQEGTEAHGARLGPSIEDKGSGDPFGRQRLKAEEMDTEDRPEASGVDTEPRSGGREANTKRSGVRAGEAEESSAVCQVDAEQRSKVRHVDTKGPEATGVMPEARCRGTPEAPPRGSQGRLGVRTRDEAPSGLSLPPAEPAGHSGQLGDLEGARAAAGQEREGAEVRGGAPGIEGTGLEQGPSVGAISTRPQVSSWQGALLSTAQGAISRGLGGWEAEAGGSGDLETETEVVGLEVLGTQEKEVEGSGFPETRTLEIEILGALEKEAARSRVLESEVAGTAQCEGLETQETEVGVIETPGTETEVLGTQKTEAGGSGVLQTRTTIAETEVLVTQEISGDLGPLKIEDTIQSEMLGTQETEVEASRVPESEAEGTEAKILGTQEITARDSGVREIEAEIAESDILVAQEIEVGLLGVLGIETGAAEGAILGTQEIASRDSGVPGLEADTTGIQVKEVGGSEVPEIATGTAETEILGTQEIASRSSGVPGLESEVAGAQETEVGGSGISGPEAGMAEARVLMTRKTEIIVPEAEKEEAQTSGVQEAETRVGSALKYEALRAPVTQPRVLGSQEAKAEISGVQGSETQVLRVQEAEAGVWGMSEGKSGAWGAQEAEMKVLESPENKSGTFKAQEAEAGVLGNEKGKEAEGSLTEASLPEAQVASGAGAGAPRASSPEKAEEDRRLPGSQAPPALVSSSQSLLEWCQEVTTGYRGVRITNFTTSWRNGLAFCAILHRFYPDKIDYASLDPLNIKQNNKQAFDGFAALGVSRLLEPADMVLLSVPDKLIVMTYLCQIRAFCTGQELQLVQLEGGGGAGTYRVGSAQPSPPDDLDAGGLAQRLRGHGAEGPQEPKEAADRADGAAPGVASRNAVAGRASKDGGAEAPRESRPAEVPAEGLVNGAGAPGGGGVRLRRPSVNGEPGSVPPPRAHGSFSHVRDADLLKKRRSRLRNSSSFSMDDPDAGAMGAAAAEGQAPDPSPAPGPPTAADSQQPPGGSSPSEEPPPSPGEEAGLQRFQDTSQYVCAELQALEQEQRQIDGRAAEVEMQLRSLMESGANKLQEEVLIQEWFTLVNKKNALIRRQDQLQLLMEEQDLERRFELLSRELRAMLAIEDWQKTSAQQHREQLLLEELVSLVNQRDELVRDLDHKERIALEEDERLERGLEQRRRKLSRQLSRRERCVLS
inactive: [1] -0.016 | [2] 0.065 | [3] 0.052 | [4] -0.022 | [5] -0.051

CTSZ (UniProt Q9UBR2)
Chain of UniProt Q9UBR2 (Q9UBR2 whole entry, looked up): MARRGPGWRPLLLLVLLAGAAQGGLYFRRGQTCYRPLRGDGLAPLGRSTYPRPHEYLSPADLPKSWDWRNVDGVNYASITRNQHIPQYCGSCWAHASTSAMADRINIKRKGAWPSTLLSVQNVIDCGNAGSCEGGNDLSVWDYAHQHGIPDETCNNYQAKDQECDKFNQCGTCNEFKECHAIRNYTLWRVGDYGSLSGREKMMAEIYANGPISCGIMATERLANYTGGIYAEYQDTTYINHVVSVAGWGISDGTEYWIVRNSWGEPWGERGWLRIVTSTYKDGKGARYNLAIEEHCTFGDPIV
inactive: [1] -0.003 | [2] 0.009 | [3] 0.032 | [4] 0.039 | [5] -0.01

DTYMK (UniProt P23919)
Chain of UniProt P23919 (P23919 whole entry, looked up): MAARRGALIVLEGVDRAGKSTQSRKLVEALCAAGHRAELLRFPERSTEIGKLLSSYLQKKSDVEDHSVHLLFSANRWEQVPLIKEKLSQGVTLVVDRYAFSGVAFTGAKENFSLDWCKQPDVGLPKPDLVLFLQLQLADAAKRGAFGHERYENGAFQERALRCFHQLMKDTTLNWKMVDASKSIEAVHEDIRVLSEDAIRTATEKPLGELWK
inactive: [1] -0.064 | [2] 0.082 | [3] -0.02 | [4] -0.003 | [5] -0.014

FAM122A (UniProt Q96E09)
inactive: [1] 0.008 | [2] -0.055 | [3] -0.022 | [4] 0.158 | [5] 0.083

FAM135A (UniProt Q9P2D6)
inactive: [3] 0.106

CTSS (UniProt P25774)
Chain of UniProt P25774 (P25774 whole entry, looked up): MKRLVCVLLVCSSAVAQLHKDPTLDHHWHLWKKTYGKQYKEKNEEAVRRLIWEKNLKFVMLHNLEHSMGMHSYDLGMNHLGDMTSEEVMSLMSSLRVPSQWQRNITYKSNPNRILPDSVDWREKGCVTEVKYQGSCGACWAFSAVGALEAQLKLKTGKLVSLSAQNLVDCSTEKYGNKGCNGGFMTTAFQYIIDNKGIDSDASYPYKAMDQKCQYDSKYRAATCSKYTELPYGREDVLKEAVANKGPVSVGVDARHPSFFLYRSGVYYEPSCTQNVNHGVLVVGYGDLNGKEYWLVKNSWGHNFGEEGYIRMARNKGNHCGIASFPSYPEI
inactive: [2] -0.004 | [3] -0.033 | [4] -0.192 | [5] 0.037

EDRF1 (UniProt Q3B7T1)
Chain of UniProt Q3B7T1 (Q3B7T1 whole entry, looked up): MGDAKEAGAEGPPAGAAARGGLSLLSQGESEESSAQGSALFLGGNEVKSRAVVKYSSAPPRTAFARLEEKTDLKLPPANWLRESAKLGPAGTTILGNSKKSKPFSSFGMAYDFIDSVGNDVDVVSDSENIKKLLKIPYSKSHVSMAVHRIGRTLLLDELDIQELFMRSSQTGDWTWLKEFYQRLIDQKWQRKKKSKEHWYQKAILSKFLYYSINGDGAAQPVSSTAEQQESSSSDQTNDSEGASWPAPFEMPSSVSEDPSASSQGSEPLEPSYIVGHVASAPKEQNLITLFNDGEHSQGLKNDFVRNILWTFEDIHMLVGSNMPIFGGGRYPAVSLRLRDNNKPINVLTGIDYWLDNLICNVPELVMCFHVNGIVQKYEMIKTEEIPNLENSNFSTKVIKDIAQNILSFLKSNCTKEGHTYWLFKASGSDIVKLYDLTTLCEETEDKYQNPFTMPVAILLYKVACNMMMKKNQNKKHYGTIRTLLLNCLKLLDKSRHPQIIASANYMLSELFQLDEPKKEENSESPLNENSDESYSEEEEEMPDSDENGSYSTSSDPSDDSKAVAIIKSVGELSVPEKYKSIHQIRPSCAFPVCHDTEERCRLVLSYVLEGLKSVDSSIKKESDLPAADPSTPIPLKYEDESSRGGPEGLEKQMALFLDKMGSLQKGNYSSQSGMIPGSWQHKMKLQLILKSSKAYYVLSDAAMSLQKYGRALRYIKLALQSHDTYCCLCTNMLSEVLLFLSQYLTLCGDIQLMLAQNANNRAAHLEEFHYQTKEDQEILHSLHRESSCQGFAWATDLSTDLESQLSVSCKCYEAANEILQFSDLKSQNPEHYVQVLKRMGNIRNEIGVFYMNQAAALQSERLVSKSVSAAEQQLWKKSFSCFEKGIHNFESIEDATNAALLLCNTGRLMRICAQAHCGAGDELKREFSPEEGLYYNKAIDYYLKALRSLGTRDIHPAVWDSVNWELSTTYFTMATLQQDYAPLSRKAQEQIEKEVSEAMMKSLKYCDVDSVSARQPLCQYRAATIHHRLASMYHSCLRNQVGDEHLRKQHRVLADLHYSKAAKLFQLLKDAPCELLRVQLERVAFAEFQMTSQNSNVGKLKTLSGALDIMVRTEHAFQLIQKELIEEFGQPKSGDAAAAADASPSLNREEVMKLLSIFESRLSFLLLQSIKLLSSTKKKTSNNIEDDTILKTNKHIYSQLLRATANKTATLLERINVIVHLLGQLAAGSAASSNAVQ
inactive: [1] 0.043 | [2] 0.245 | [5] -0.061

DERPC (UniProt P0CG12)
inactive: [1] 0 | [3] -0.015
